# Screening results: PubChem, National Center for Advancing Translational Sciences (NCATS)
# GALK inhibitor: inhibitors of human galactokinase; AID 1868; Purified GALK, Kinase-Glo residual ATP luminescence; Potency, µM (doses to about 57.5 µM), without a hit: at the highest dose activity change, negative = inhibition, actives largely listed as inhibitors; actives 0.007% (n = 270,000); also: potency is read from the fitted curve at half-maximal effect; % is scaled to controls: 0 for no effect and ±100 for the full control effect
# Target sequence (P51570 whole entry, looked up): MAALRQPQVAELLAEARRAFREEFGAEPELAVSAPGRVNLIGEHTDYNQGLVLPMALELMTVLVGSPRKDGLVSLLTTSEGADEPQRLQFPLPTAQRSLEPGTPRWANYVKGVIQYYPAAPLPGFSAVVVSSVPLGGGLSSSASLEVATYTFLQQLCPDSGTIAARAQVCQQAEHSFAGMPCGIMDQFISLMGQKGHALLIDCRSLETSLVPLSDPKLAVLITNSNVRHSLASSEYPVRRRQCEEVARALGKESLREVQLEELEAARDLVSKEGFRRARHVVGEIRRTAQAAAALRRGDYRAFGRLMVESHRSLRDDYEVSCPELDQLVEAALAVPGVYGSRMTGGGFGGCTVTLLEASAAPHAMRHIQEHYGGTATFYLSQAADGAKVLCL
#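 GALK at 5 nM final was combined with compound, 35 uM ATP and 100 uM galactose in HEPES pH8.0 with MgCl2 and DTT. The reaction ran one hour at room temperature before luminescent ATP detection.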
# HTT aggregate: inhibitors of mutant huntingtin aggregate formation in PC12 cells. PC12 HttQ103-GFP aggregates, Acumen cytometry, 40 h. Potency, µM (top dose mostly 46.1 µM), inactives show at the highest dose activity change, negative = inhibition, most hits filed as inhibitors. actives 1.1% (n = 220,000). AID 1688; also: potency is read from the fitted curve at half-maximal effect; % is scaled to controls: 0 for no effect and ±100 for the full control effect; nearly all actives have a fitted effect of over 60% in size
#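 Inducible Q103 Huntingtin exon 1–GFP PC12 line, 1500 cells/well in phenol red free DMEM with 5% equine and 5% calf serum. Tebufenozide 100 nM induced expression; compounds titrated; aggregates quantified by cytometry.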
# PI4K2A block: inhibitors of human PI4K2A; purified PI4K2A, ADP-Glo luminescence, 1 h; hits give low values; activity change, negative = inhibition, % at 76.9 µM; actives 0.13% (n = 420,000); in the data active = activity change below about -50%; inconclusive = mostly about -30% to -49%;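 also: -100% = wells without enzyme as full effect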
#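 ADP-Glo luminescence measured ADP generated by PI4K2A enzyme (4 ug/mL before mixing) with 1.2 mM PI substrate (pre-mix) and 300 microM ATP (pre-mix). Tris pH7.5 buffer with MgCl2, Triton X-100; 1 h reaction at ambient temperature.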
# HTT cytoprotect: Huntington cell model cytoprotection by ATP luminescence; Potency, µM (titrated, usually from 56.4 µM), without a hit: cytoprotection (ATP increase), hits mostly activators; PC12 HTT-Q103 induced, cytoprotection, ATP luminescence, 40 h; AID 1471; actives 0.14% (n = 230,000); also: potency is read from the fitted curve at half-maximal effect; % of control where 0% means no effect; nearly all actives have a fitted effect of over 45% in size
#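 Huntington model: PC12 line, ecdysone-inducible HTTQ103 exon1–GFP, tebufenozide 100 nM. Test articles in a dose series. Endpoint luminescence from cellular ATP.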
# Active calls of the source: *; i = inactive; ? = inconclusive; . = not tested or not shown; [ ] = dose if it differs, or a comment. Only a selection was taken, and hits are over-represented in it overall. Unless noted, calls follow the shape of the dose curve; as a rule, active = well fitted curve in the direction sought with a large enough effect; inconclusive = small, poorly fitted or top-dose-only effect, or another doubt; inactive = no such curve, though single readings can be large; an effect the other way counts as inactive or inconclusive.
SMILES,GALK inhibitor,HTT aggregate,PI4K2A block,HTT cytoprotect
CCCCSc1ccc2nc(-c3ccc(C#N)cc3)cn2c1,.,-2.5%,0.3,-36.9%
O=C(Nc1nc(-c2ccccn2)cs1)c1ccco1,-0.7%,?,4.3,-120.1%
COc1ccc(N2C(=O)CC(Sc3nnc(-c4ccccc4)o3)C2=O)cc1 (stereo unspecified),7.3%,25.1µM*,5.2,-150.5%
CN(C)C=Nc1c(Br)cc(Br)c2nonc12,-1.0%,?,-56.5*,-11.8%
O=C1c2cccc3c([N+](=O)[O-])ccc(c23)C(=O)N1c1ccccn1,-5.9%,23.7%,-1.3,10.4%
NC[C@H]1O[C@H](O[C@H]2[C@H](O[C@@H]3O[C@H](CO)[C@@H](O)[C@H]3O)C(O)[C@H](N)C[C@@H]2N)[C@H](N)[C@@H](O)[C@@H]1O (stereo partly specified),.,.,i,.
Cc1sc2ncnc(NCCc3ccc(S(N)(=O)=O)cc3)c2c1C,-0.5%,0.708µM*,-6.5,-10.8%
CCCC(=O)N1CCC[C@]2(CC[C@@H](CCC(=O)N(CC)CC)O2)C1,.,.,-0.2,.
CCN(CC)c1c([N+](=O)[O-])ncn1C,-4.5%,13.8%,1.2,5.0%
COC(=O)c1ccc2c(c1)C(=O)/C(=C/c1ccc(O)cc1)O2,0.4%,-6.0%,-1.8,2.2%[10 µM]
Cc1ccccc1CNc1ncnc2c1ncn2[C@@H]1O[C@@H](CO)[C@H](O)[C@@H]1O,.,.,.,-39.0%[1.9 µM]
CNC(=O)C1(C)C=CCN1C(=O)OC (stereo unspecified),.,.,.,-5.6%
Cc1cccc2[nH]c3c(N4CCC5(CC4)OCCO5)ncnc3c12,2.6%,22.4µM*,6.6,-55.1%
Cc1nc2sc(C(N)=O)c(N)c2c2c1CCCC2,-2.0%,1.78µM*,-11.2,-13.4%[10 µM]
Cc1cc(Nc2nnnn2-c2ccccc2)n(-c2ccc(Cl)cc2)n1,-4.1%,15.8µM*,6.6,9.4%[10 µM]
CC(C)c1nc(N2CCN(C(=O)c3ccccc3)CC2)c(C#N)c2c1COC(C)(C)C2,1.1%,14.1µM*,2.2,-13.3%
O=S(=O)(NC1CC1)c1ccc(S(=O)(=O)N2CCCc3ccccc32)cc1,2.1%,11.2µM*,-2.7,23.5%[10 µM]
CCOC(=O)CSc1nc(Nc2ccc3c(c2)OCO3)c2ccccc2n1,-1.1%,2.6%,2.5,-5.9%
CCOc1ccccc1/C=N/NC(=O)c1c(C)nc2ccc(Br)cn12,-3.9%,.,-2.0,.
O=C(c1cnn(C(=O)COc2ccc(Cl)cc2)c1)c1ccccc1O,-0.1%,-28.5%,3.9,34.8%[10 µM]
O=C(CN1C(=O)c2cccc3cccc(c23)C1=O)N1CCN(Cc2ccc3c(c2)OCO3)CC1,2.1%,17.8µM*,-22.6,19.6%[10 µM]
COC(=O)c1ccccc1NC(=O)COC(=O)c1ccccc1N=Nc1ccc(N(C)C)cc1,1.2%,6.31µM*,-0.6,-43.2%[10 µM]
O=C(NNC1=C(C(=O)C(F)(F)F)CCC1)c1ccc(Br)cc1,-2.3%,11.2µM*,-0.3,-58.1%
CC(=O)N1CCc2cc(S(=O)(=O)NCCC(=O)N(C)Cc3ccccc3F)ccc21,.,.,2.4,.
Fc1ccc(-c2nnc(CN3CCC(c4nc5ccccc5s4)CC3)o2)cc1,1.5%,11.2µM*,7.7,-19.8%
SMILES,GALK inhibitor,HTT aggregate,PI4K2A block,HTT cytoprotect
Cc1cccc(Cn2c(NCCO)nc3c2c(=O)n(C)c(=O)n3C)c1,1.8%,?,8.2,-8.4%[10 µM]
COc1ccc([C@@H]2CC(=O)c3c(O)cc(O[C@@H]4O[C@@H](CO[C@@H]5O[C@@H](C)[C@@H](O)[C@@H](O)[C@H]5O)[C@@H](O)[C@@H](O)[C@H]4O)cc3O2)cc1O,.,.,.,2.0%
CC(C)(C)c1ccc(S(=O)(=O)NCCc2ccncc2)cc1,3.6%,22.4µM*,3.6,-18.4%
CCCN(CCC)C(=O)C(CCC(=O)OCCCN1CCN(CCOC(=O)Cc2c(C)n(C(=O)c3ccc(Cl)cc3)c3ccc(OC)cc23)CC1)NC(=O)c1ccccc1 (stereo unspecified),.,.,-0.2,.
O=C1C=CC(=O)N1CCCCCCN1C(=O)C=CC1=O,0.4%,5.01µM*,4.1,-87.7%[10 µM]
Oc1ccc(Cl)cc1CNC1CCCCC1,.,.,-1.9,.
Nc1ccc([N+](=O)[O-])c(C(F)(F)F)c1,.,.,1.2,.
O=C1N/C(=C\c2ccc(O)cc2)C(=O)c2ccccc21,0.3%,-8.1%,-50.2*,-1.1%
O=C(CCCCCn1c(=O)[nH]c2ccccc2c1=O)N1CCN(Cc2ccc3c(c2)OCO3)CC1,0.8%,12.6µM*,1.6,2.2%[10 µM]
Cc1nc2sc(-c3ccccc3)cc2c(=O)n1N,27.1%,30.7%[9.22 µM],-51.7*,-37.0%[10 µM]
COc1ccc2c(c1)O[C@@H](c1cccc(C(F)(F)F)c1)[C@H](OC(=O)N[C@H](C)C1CCCCC1)C2=O,.,.,.,-5.8%
CCCCCc1ccc(S(=O)(=O)NCCc2ccncc2)cc1,0.4%,11.2µM*,-1.6,-8.5%
CCCCC(=O)OCC(=O)[C@H]1[C@H](C)C[C@H]2[C@@H]3C[C@H](F)C4=CC(=O)C=C[C@]4(C)[C@@]3(F)[C@@H](O)C[C@@]21C,.,.,1.6,.
CCCC1=[N+](CC)CCn2c(C)ccc21,-3.8%,11.2µM*,0.0,31.3%[10 µM]
O=C(CSc1ccc(Cl)cc1)N1CCN(c2ccc(Cl)cc2[N+](=O)[O-])CC1,-3.1%,11.2µM*,1.2,-45.6%
O=C(NNc1c2ccccc2nc2ccccc12)c1ccc(O)cc1O,-4.6%,10µM*,-2.4,-87.0%
CCS(=O)(=O)c1ccc(-c2csc(-c3ccccc3)n2)c(Cl)c1Cl,0.0%,11.2µM*,3.8,-1.9%[10 µM]
COc1ccc(CCN(Cc2cccs2)S(=O)(=O)c2ccc(C)c(C)c2)cc1OC,.,.,3.8,.
CCCC(=O)N1CCC[C@]2(CC[C@@H](CCC(=O)OCC)O2)C1,.,.,-0.1,.
COc1cc2c(cc1OC)CN(c1nc(CN3CCOCC3)nc3sc4c(c13)CCCC4)CC2,0.2%,?,-5.3,-33.0%[10 µM]
N/C(=N\OC(=O)c1ccc(Cl)cc1Cl)c1ccccn1,14.6%,1.4%[9.22 µM],-30.0,-78.5%[10 µM]
COc1ccc(C)cc1NC(=O)C(Sc1nncn1C)c1ccccc1 (stereo unspecified),-1.3%,12.3%,4.0,.
O=c1oc2c(O)cccc2cc1-c1nc2ccccc2[nH]1,.,.,-7.6,.
CCC(=O)NC(c1cccs1)c1cc([N+](=O)[O-])c2cccnc2c1O (stereo unspecified),1.1%,?,2.7,-89.0%[10 µM]
O=C1OC2(c3ccccc31)c1cc(Br)c(O)c(Br)c1Oc1c2cc(Br)c(O)c1Br,.,.,-12.3,.
